Test results published in the supplement of paper PMC4466140.

Key:
Assay in all cases: SPOT peptide array binding signal intensity (averaged, normalized) (arbitrary units (background-subtracted, floor 0; scale differs between SH3 domains)); higher = stronger binding of the SH3 domain to the peptide
AgAbp1 = target: AgAbp1
Procedure: (§1)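 GST-tagged SH3 domains from S. cerevisiae (Sc), A. gossypii (Ag), C. albicans (Ca) and S. pombe (Sp) were incubated at 10 ug/ml overnight at 4 C on cellulose SPOT membranes carrying 292 synthetic 15-mer peptides mined from the S. cerevisiae proteome (cysteines replaced by serines). Binding was detected with anti-GST antibody, HRP secondary and chemiluminescence, quantified with Genespotter, and reported as normalized spot intensities averaged over biological replicates.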

AgBbc1 = target: AgBbc1
Procedure: as §1

AgBem1-D1 = target: AgBem1-D1
Procedure: as §1

AgBzz1-D1 = target: AgBzz1-D1
Procedure: as §1

AgBzz1-D2 = target: AgBzz1-D2
Procedure: as §1

AgCyk3 = target: AgCyk3
Procedure: as §1

AgFus1 = target: AgFus1
Procedure: as §1

AgHof1 = target: AgHof1
Procedure: as §1

AgHse1 = target: AgHse1
Procedure: as §1

AgLsb1 = target: AgLsb1
Procedure: as §1

AgLsb4 = target: AgLsb4
Procedure: as §1

AgMyo5 = target: AgMyo5
Procedure: as §1

AgNbp2 = target: AgNbp2
Procedure: as §1

AgRvs167 = target: AgRvs167
Procedure: as §1

AgSho1 = target: AgSho1
Procedure: as §1

AgSla1-D1-D2 = target: AgSla1-D1-D2
Procedure: as §1

AgSla1-D3 = target: AgSla1-D3
Procedure: as §1

CaAbp1-D1 = target: CaAbp1-D1
Procedure: as §1

CaAbp1-D2 = target: CaAbp1-D2
Procedure: as §1

CaBbc1 = target: CaBbc1
Procedure: as §1

CaBem1-D1 = target: CaBem1-D1
Procedure: as §1

CaBzz1-D1 = target: CaBzz1-D1
Procedure: as §1

CaBzz1-D2 = target: CaBzz1-D2
Procedure: as §1

CaCyk3 = target: CaCyk3
Procedure: as §1

CaFus1 = target: CaFus1
Procedure: as §1

CaHof1 = target: CaHof1
Procedure: as §1

CaHse1 = target: CaHse1
Procedure: as §1

CaLsb1 = target: CaLsb1
Procedure: as §1

CaLsb4 = target: CaLsb4
Procedure: as §1

CaMyo5 = target: CaMyo5
Procedure: as §1

CaNbp2 = target: CaNbp2
Procedure: as §1

CaRvs167 = target: CaRvs167
Procedure: as §1

CaRvs167-3 = target: CaRvs167-3
Procedure: as §1

CaSho1 = target: CaSho1
Procedure: as §1

CaSla1-D1-D2 = target: CaSla1-D1-D2
Procedure: as §1

CaSla1-D3 = target: CaSla1-D3
Procedure: as §1

ScAbp1 = target: ScAbp1
Procedure: as §1

ScBbc1 = target: ScBbc1
Procedure: as §1

ScBem1-D1 = target: ScBem1-D1
Procedure: as §1

ScBzz1-D1 = target: ScBzz1-D1
Procedure: as §1

ScBzz1-D2 = target: ScBzz1-D2
Procedure: as §1

ScCyk3 = target: ScCyk3
Procedure: as §1

ScFus1 = target: ScFus1
Procedure: as §1

ScHof1 = target: ScHof1
Procedure: as §1

ScHse1 = target: ScHse1
Procedure: as §1

ScLsb1 = target: ScLsb1
Procedure: as §1

ScLsb2 = target: ScLsb2
Procedure: as §1

ScLsb3 = target: ScLsb3
Procedure: as §1

ScLsb4 = target: ScLsb4
Procedure: as §1

ScMyo3 = target: ScMyo3
Procedure: as §1

ScMyo5 = target: ScMyo5
Procedure: as §1

ScNbp2 = target: ScNbp2
Procedure: as §1

ScPex13 = target: ScPex13
Procedure: as §1

ScRvs167 = target: ScRvs167
Procedure: as §1

ScSho1 = target: ScSho1
Procedure: as §1

ScSla1-D1-D2 = target: ScSla1-D1-D2
Procedure: as §1

ScSla1-D3 = target: ScSla1-D3
Procedure: as §1

SpAbp1-D1 = target: SpAbp1-D1
Procedure: as §1

SpBbc1 = target: SpBbc1
Procedure: as §1

SpBzz1-D1 = target: SpBzz1-D1
Procedure: as §1

SpBzz1-D2 = target: SpBzz1-D2
Procedure: as §1

SpCyk3 = target: SpCyk3
Procedure: as §1

SpHof1 = target: SpHof1
Procedure: as §1

SpHof1-2 = target: SpHof1-2
Procedure: as §1

SpHof1-3 = target: SpHof1-3
Procedure: as §1

SpHse1 = target: SpHse1
Procedure: as §1

SpLsb1 = target: SpLsb1
Procedure: as §1

SpLsb4 = target: SpLsb4
Procedure: as §1

SpMyo1 = target: SpMyo1
Procedure: as §1

SpNbp2 = target: SpNbp2
Procedure: as §1

SpPex13 = target: SpPex13
Procedure: as §1

SpRvs167 = target: SpRvs167
Procedure: as §1

SpSla1-D1-D2 = target: SpSla1-D1-D2
Procedure: as §1

SpSla1-D3 = target: SpSla1-D3
Procedure: as §1

Which results are given for TKIRRRPQQPLTDFT?
SPOT peptide array binding signal intensity (AgAbp1): 21; SPOT peptide array binding signal intensity (AgBbc1): 109; SPOT peptide array binding signal intensity (AgBem1-D1): 32; SPOT peptide array binding signal intensity (AgBzz1-D1): 42.5; SPOT peptide array binding signal intensity (AgBzz1-D2): 82; SPOT peptide array binding signal intensity (AgCyk3): 2; SPOT peptide array binding signal intensity (AgFus1): 150; SPOT peptide array binding signal intensity (AgHof1): 39.8; SPOT peptide array binding signal intensity (AgHse1): 61.5; SPOT peptide array binding signal intensity (AgLsb1): 22; SPOT peptide array binding signal intensity (AgLsb4): 18; SPOT peptide array binding signal intensity (AgMyo5): 0.5; SPOT peptide array binding signal intensity (AgNbp2): 6; SPOT peptide array binding signal intensity (AgRvs167): 2.33; SPOT peptide array binding signal intensity (AgSho1): 3; SPOT peptide array binding signal intensity (AgSla1-D1-D2): 12.5; SPOT peptide array binding signal intensity (AgSla1-D3): 3.5; SPOT peptide array binding signal intensity (CaAbp1-D1): 276; SPOT peptide array binding signal intensity (CaAbp1-D2): 158; SPOT peptide array binding signal intensity (CaBbc1): 518; SPOT peptide array binding signal intensity (CaBem1-D1): 13; SPOT peptide array binding signal intensity (CaBzz1-D1): 137; SPOT peptide array binding signal intensity (CaBzz1-D2): 147; SPOT peptide array binding signal intensity (CaCyk3): 76; SPOT peptide array binding signal intensity (CaFus1): 338; SPOT peptide array binding signal intensity (CaHof1): 0.25; SPOT peptide array binding signal intensity (CaHse1): 6.5; SPOT peptide array binding signal intensity (CaLsb1): ≤ 0; SPOT peptide array binding signal intensity (CaLsb4): 22.5; SPOT peptide array binding signal intensity (CaMyo5): 1.5; SPOT peptide array binding signal intensity (CaNbp2): 48.5; SPOT peptide array binding signal intensity (CaRvs167): 2.67; SPOT peptide array binding signal intensity (CaRvs167-3): 15.5; SPOT peptide array binding signal intensity (CaSho1): 38; SPOT peptide array binding signal intensity (CaSla1-D1-D2): 24; SPOT peptide array binding signal intensity (CaSla1-D3): 0.5; SPOT peptide array binding signal intensity (ScAbp1): 25; SPOT peptide array binding signal intensity (ScBbc1): 63.5; SPOT peptide array binding signal intensity (ScBem1-D1): 10; SPOT peptide array binding signal intensity (ScBzz1-D1): 33; SPOT peptide array binding signal intensity (ScBzz1-D2): 18; SPOT peptide array binding signal intensity (ScCyk3): 38; SPOT peptide array binding signal intensity (ScFus1): 44; SPOT peptide array binding signal intensity (ScHof1): ≤ 0; SPOT peptide array binding signal intensity (ScHse1): 281; SPOT peptide array binding signal intensity (ScLsb1): 4.75; SPOT peptide array binding signal intensity (ScLsb2): 1; SPOT peptide array binding signal intensity (ScLsb3): 115; SPOT peptide array binding signal intensity (ScLsb4): 15; SPOT peptide array binding signal intensity (ScMyo3): 1; SPOT peptide array binding signal intensity (ScMyo5): 2; SPOT peptide array binding signal intensity (ScNbp2): 93; SPOT peptide array binding signal intensity (ScPex13): 6.75; SPOT peptide array binding signal intensity (ScRvs167): 14; SPOT peptide array binding signal intensity (ScSho1): 148; SPOT peptide array binding signal intensity (ScSla1-D1-D2): 240; SPOT peptide array binding signal intensity (ScSla1-D3): 38.5; SPOT peptide array binding signal intensity (SpAbp1-D1): 94; SPOT peptide array binding signal intensity (SpBbc1): 5.75; SPOT peptide array binding signal intensity (SpBzz1-D1): 253; SPOT peptide array binding signal intensity (SpBzz1-D2): ≤ 0; SPOT peptide array binding signal intensity (SpCyk3): 1.5; SPOT peptide array binding signal intensity (SpHof1): 65.5; SPOT peptide array binding signal intensity (SpHof1-2): 5.5; SPOT peptide array binding signal intensity (SpHof1-3): 164; SPOT peptide array binding signal intensity (SpHse1): 93; SPOT peptide array binding signal intensity (SpLsb1): 5; SPOT peptide array binding signal intensity (SpLsb4): 104; SPOT peptide array binding signal intensity (SpMyo1): 8; SPOT peptide array binding signal intensity (SpNbp2): 10.5; SPOT peptide array binding signal intensity (SpPex13): 1; SPOT peptide array binding signal intensity (SpRvs167): 11.8; SPOT peptide array binding signal intensity (SpSla1-D1-D2): 1; SPOT peptide array binding signal intensity (SpSla1-D3): ≤ 0
